Measurements from PubChem BioAssay (EPA / NIEHS).
Records with an inconclusive call do not appear. Activity calls are given as the source filed them. The calls were made as follows, unless noted: active = hit-call score of the fitted dose curve at least 0.9, where 1 is the maximum; inactive = score below 0.9.

Assays:
[1] = ATG_NFI_CIS: Attagene CIS-FACTORIAL HepG2 Assay for human Nuclear Factor I (NFI) (AID 2282989); conditions: HepG2 cis-regulatory reporter, NFI response element transcription; actives raise or lower the signal
Outline: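 Endogenous TF activity in HepG2 cells transiently transfected with cis-element-driven multiplexed reporter units, read 24 h after dosing. Reporter mRNA quantified by RT-PCR, 6-FAM labelling, HpaI digestion and capillary electrophoresis; bidirectional fit versus DMSO.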

[2] = target: Myc proto-oncogene protein (Homo sapiens) (UniProt P01106); assay: ATG_Myc_CIS: Attagene CIS-FACTORIAL HepG2 Assay for human Myelocytomatosis (Myc) Proto-Oncogene Transcription Factor (AID 2282990); conditions: HepG2, Attagene cis-reporter transcription factor activity; actives raise or lower the signal
Outline: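 Multiplexed cis-reporter transcription in HepG2 cells after 24 h chemical treatment. Reporter mRNA measured by RT-PCR and capillary electrophoresis fluorescence; activity fitted bidirectionally against DMSO control.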

[3] = ATG_NF_kB_CIS: Attagene CIS-FACTORIAL HepG2 Assay for human Nuclear Factor Kappa B (NF-kB) (AID 2282991); conditions: HepG2 Attagene cis-factorial NF-kB reporter mRNA; actives raise or lower the signal
Outline: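 After 24 h compound incubation, transfected HepG2 cells yield total RNA; reporter cDNA is PCR-amplified, end-labelled with 6-FAM, HpaI-digested and analysed on a genetic analyser. Endogenous factor activity, DMSO-referenced bidirectional fit.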

[4] = ATG_NRF2_ARE_CIS: Attagene CIS-FACTORIAL HepG2 Assay for human Nuclear Factor Erythroid 2 Related Factor 2 (NFR2) response to Antioxidant Response Elements (ARE) (AID 2282992); conditions: HepG2 Attagene ARE/NRF2 reporter, transcription factor activity; actives raise or lower the signal
Outline: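 Transient MRTU transfection of HepG2; 24 h compound exposure; TriZol RNA, RT with oligo(dT), PCR, 6-FAM primer extension, HpaI cut, CE. Bidirectional fit vs DMSO.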

[5] = ATG_Oct_MLP_CIS: Attagene CIS-FACTORIAL HepG2 Assay for human Octamer-Binding Transcription Factor (Oct) (AID 2282993); conditions: HepG2 Attagene cis-factorial Oct reporter, mRNA; actives raise or lower the signal
Outline: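 HepG2 cells transiently transfected with cis-element-driven reporter transcription units (endogenous TF activity); 24 h compound exposure. Reporter mRNA quantified by RT-PCR, 6-FAM labelling, HpaI digestion and capillary electrophoresis; bidirectional fit versus DMSO baseline.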

[6] = target: Cellular tumor antigen p53 (Homo sapiens) (UniProt P04637); assay: ATG_p53_CIS: Attagene CIS-FACTORIAL HepG2 Assay for human p53 Transcription Factor (AID 2282994); conditions: HepG2 p53 cis-element reporter, Attagene mRNA; actives raise or lower the signal
Outline: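 HepG2, transient MRTU transfection (cis promoter elements, endogenous TFs); 24 h dosing; RNA isolation, RT-PCR, 6-FAM primer extension, HpaI digest, CE fluorescence; bidirectional fit vs DMSO.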

[7] = BSK_3C_TissueFactor: BioMAP Diversity Plus: 3C Assay for Tissue Factor Biomarker Activity (AID 2282997); conditions: BioMAP 3C HUVEC, tissue factor biomarker readout; actives raise or lower the signal
Outline: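 Primary human umbilical vein endothelial cells in the 3C system were exposed to test chemical for 24 h, then Tissue Factor measured by ELISA. Activity was fitted bidirectionally against DMSO as negative control and baseline.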

[8] = BSK_3C_uPAR: BioMAP Diversity Plus: 3C Assay for Urokinase-type plasminogen activator receptor (uPAR) Biomarker Activity (AID 2282998); conditions: BioMAP 3C HUVEC, uPAR biomarker ELISA; actives raise or lower the signal
Outline: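 Primary human umbilical vein endothelial cells, 3C system; surface uPAR measured by ELISA 24 h after dosing. Cytotoxicity via SRB total protein in parallel cultures; bidirectional fit against DMSO.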

[9] = BSK_3C_VCAM1: BioMAP Diversity Plus: 3C Assay for Vascular cell adhesion molecule 1 (VCAM1) Biomarker Activity (AID 2282999); conditions: BioMAP 3C HUVEC, VCAM1 ELISA, cytokine-stimulated; actives raise or lower the signal
Outline: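 Human umbilical vein endothelial cells were dosed with compound for 24 h, after which cell-surface VCAM-1 was quantified by ELISA. Bidirectional curve fitting used DMSO as negative control and activity baseline.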

[10] = BSK_4H_Eotaxin3: BioMAP Diversity Plus: 4H Assay for Eotaxin 3 Biomarker Activity (AID 2283000); conditions: primary human endothelial cells (HUVEC); actives raise or lower the signal
Outline: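 HUVEC, 24 h post-dose, ELISA for Eotaxin-3/CCL26. Gain or loss of signal fitted bidirectionally vs DMSO baseline.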

[11] = target: human Peroxisome Proliferator-activated Receptor alpha (PPARa), PPARA (gene 5465) (UniProt Q07869); assay: ATG_PPARa_TRANS: Attagene TRANS-FACTORIAL HepG2 Assay for human Peroxisome Proliferator-activated Receptor alpha (PPARa) (AID 2283001; active = hit-call score of the fitted dose curve at least 0.9, where 1 is the maximum)
Outline: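 HepG2 cells transiently transfected with multiplexed GAL4-UAS reporter units and chimeric NR-Gal4 constructs were dosed for 24 h. Reporter mRNA was measured by RT-PCR with fluorescent labelling and capillary electrophoresis; gain of signal fitted against DMSO.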

[12] = read-out: Intercellular Adhesion Molecule 1 (ICAM1), ICAM1 (gene 3383); assay: BSK_3C_ICAM1: BioMAP Diversity Plus: 3C Assay for Intercellular Adhesion Molecule 1 (ICAM1) Biomarker Activity (AID 2283003); conditions: primary human endothelial cells (HUVEC); actives raise or lower the signal
Outline: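 Primary human umbilical vein endothelial cells in the BioMAP 3C system were exposed to chemicals for 24 h, then ICAM-1 was quantified by ELISA. Activity was fitted bidirectionally against the DMSO negative control baseline.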

[13] = target: human Retinoic Acid Receptor beta (RARb), RARB (gene 5915) (UniProt P10826); assay: ATG_RARb_TRANS: Attagene TRANS-FACTORIAL HepG2 Assay for human Retinoic Acid Receptor beta (AID 2283004; active = hit-call score of the fitted dose curve at least 0.9, where 1 is the maximum)
Outline: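 HepG2 cells transiently transfected with multiplexed GAL4-UAS reporter units expressing chimeric NR–Gal4 fusions; 24 h compound exposure. Reporter mRNA quantified by RT-PCR, 6-FAM labelling, HpaI digestion and capillary electrophoresis; gain-of-signal fitted against DMSO baseline.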

[14] = target: Retinoic acid receptor alpha (Homo sapiens) (UniProt P10276); assay: ATG_RARa_TRANS: Attagene TRANS-FACTORIAL HepG2 Assay for human Retinoic Acid Receptor alpha (RARa) (AID 2283005; active = hit-call score of the fitted dose curve at least 0.9, where 1 is the maximum)
Outline: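 HepG2 cells transiently transfected with multiple reporter units expressing chimeric RARα-GAL4 fusion, with GAL4-UAS-driven reporters. After 24 h compound exposure, reporter mRNA induction quantified by RT-PCR and capillary electrophoresis with fluorescent labeling; gain-of-signal fitted relative to DMSO control.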

[15] = target: Peroxisome proliferator-activated receptor gamma (Homo sapiens) (UniProt P37231); assay: ATG_PPARg_TRANS: Attagene TRANS-FACTORIAL HepG2 Assay for human Peroxisome Proliferator-activated Receptor-gamma (PPARg) (AID 2283007; active = hit-call score of the fitted dose curve at least 0.9, where 1 is the maximum)
Outline: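 Liver-derived HepG2 cells expressing an exogenous NR-Gal4 chimera alongside GAL4-UAS reporter genes; 24 h exposure. Fluorescence of reporter RT-PCR products, separated by capillary electrophoresis, gives mRNA induction relative to DMSO.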

[16] = target: Nuclear receptor subfamily 1 group I member 2 (Homo sapiens) (UniProt O75469); assay: ATG_PXR_TRANS: Attagene TRANS-FACTORIAL HepG2 Assay for human Pregnane X Receptor (PXR) (AID 2283008; active = hit-call score of the fitted dose curve at least 0.9, where 1 is the maximum)
Outline: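 Read-out is fluorescence of labelled reporter cDNA fragments separated by capillary electrophoresis after RT-PCR and HpaI digestion. Source: HepG2 cells carrying PXR-GAL4/UAS reporter constructs, treated 24 h; activity fitted upward relative to DMSO.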

[17] = target: human Retinoic Acid Receptor gamma (RARg), RARG (gene 5916) (UniProt P13631); assay: ATG_RARg_TRANS: Attagene TRANS-FACTORIAL HepG2 Assay for human Retinoic Acid Receptor gamma (RARg) (AID 2283009; active = hit-call score of the fitted dose curve at least 0.9, where 1 is the maximum)
Outline: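 HepG2 cells transiently transfected with multiplexed reporter units expressing chimeric RARg-GAL4 and GAL4-UAS-driven reporters; 24 h compound exposure. Reporter mRNA quantified by RT-PCR with fluorescent labelling and capillary electrophoresis; gain-of-signal fitted relative to DMSO baseline.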

[18] = target: human Peroxisome Proliferator-activated Receptor delta (PPARd), PPARD (gene 5467) (UniProt Q03181); assay: ATG_PPARd_TRANS: Attagene TRANS-FACTORIAL HepG2 Assay for human Peroxisome Proliferator-activated Receptor delta (PPARd) (AID 2283002; active = hit-call score of the fitted dose curve at least 0.9, where 1 is the maximum)
Outline: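 Multiplexed trans-activation format: HepG2 liver cells expressing exogenous NR-Gal4 chimeras and GAL4-UAS reporters were exposed for 24 h. Reporter mRNA was detected by RT-PCR with capillary electrophoresis fluorescence; activity fitted as gain of signal relative to DMSO.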

[19] = target: human RAR-related Orphan Receptor beta (RORb), RORB (gene 6096) (UniProt Q92753); assay: ATG_RORb_TRANS: Attagene TRANS-FACTORIAL HepG2 Assay for human RAR-related Orphan Receptor beta (RORb) (AID 2283010; active = hit-call score of the fitted dose curve at least 0.9, where 1 is the maximum)
Outline: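 HepG2 cells were transiently transfected with multiplexed GAL4-UAS reporter units expressing chimeric nuclear receptor–GAL4 proteins, then dosed for 24 h. Reporter mRNA was quantified by RT-PCR with fluorescent labelling and capillary electrophoresis; gain of signal was fitted relative to DMSO.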

Measured: AC50

Retinoic acid receptor alpha (Homo sapiens), sequence (P10276 whole entry, looked up, the tested form may be a part): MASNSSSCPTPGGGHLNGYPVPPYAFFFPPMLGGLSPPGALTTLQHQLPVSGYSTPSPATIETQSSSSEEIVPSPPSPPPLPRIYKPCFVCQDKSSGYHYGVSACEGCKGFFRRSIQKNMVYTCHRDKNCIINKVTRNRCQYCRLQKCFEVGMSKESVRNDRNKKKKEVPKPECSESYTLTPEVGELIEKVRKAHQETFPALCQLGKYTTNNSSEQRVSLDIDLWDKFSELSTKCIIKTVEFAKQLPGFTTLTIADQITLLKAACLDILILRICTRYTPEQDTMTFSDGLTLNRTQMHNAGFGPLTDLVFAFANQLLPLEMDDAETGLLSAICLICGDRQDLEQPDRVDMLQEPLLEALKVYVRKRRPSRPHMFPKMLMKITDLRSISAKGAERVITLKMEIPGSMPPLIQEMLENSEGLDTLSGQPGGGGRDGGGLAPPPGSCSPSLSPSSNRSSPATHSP
Myc proto-oncogene protein (Homo sapiens), sequence (P01106 whole entry, looked up): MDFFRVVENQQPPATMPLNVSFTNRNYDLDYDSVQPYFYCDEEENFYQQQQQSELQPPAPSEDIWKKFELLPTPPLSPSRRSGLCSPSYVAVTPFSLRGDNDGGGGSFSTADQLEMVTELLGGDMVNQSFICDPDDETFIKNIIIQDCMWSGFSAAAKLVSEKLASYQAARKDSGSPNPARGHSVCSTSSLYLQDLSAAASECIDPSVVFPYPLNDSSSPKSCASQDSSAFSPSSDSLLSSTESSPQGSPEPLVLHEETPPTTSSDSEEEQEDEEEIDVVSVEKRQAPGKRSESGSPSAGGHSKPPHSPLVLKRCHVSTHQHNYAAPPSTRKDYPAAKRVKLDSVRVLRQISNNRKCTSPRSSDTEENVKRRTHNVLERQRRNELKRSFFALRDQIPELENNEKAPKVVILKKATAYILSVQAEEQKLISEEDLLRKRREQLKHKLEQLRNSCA
human RAR-related Orphan Receptor beta (RORb), RORB (gene 6096), sequence (Q92753 whole entry, looked up, the tested form may be a part): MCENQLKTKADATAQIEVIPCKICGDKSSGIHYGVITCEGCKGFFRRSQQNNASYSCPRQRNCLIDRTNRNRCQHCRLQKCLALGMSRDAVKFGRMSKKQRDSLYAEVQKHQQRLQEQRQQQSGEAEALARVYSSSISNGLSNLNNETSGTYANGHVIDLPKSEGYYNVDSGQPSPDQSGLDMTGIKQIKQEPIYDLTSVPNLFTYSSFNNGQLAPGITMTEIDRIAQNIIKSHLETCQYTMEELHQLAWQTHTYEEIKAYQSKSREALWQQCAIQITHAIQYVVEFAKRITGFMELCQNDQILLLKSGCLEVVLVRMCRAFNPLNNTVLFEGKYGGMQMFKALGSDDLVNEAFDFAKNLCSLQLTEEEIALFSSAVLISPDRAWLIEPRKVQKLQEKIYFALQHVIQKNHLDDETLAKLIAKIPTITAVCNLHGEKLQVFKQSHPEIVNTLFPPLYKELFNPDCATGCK
Peroxisome proliferator-activated receptor gamma (Homo sapiens), sequence (P37231 whole entry, looked up, the tested form may be a part): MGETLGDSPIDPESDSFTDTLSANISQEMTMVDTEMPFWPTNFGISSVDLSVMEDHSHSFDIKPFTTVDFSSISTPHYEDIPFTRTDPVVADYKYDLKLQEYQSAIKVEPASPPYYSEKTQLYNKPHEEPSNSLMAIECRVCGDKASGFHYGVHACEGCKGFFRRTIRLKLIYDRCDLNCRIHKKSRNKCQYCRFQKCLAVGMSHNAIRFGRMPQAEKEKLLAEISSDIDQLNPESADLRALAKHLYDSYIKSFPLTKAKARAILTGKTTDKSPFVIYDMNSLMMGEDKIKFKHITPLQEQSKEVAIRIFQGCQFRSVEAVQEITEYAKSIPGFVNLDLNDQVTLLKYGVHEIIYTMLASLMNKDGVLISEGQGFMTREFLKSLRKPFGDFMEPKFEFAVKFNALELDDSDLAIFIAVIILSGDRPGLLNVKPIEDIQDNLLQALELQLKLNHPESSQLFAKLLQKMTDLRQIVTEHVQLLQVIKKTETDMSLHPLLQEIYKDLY
human Retinoic Acid Receptor gamma (RARg), RARG (gene 5916), sequence (P13631 whole entry, looked up, the tested form may be a part): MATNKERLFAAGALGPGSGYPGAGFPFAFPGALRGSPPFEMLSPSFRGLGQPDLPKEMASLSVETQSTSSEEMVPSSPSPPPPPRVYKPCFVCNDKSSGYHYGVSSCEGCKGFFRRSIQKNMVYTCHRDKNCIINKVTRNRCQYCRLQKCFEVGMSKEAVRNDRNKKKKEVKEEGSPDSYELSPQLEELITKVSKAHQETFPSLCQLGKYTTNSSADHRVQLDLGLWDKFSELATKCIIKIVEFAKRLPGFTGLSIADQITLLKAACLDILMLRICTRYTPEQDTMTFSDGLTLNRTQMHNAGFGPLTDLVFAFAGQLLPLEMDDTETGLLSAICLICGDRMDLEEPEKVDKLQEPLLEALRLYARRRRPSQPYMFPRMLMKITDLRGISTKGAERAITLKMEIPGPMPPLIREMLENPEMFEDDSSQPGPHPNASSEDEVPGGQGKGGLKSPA
human Retinoic Acid Receptor beta (RARb), RARB (gene 5915), sequence (P10826 whole entry, looked up, the tested form may be a part): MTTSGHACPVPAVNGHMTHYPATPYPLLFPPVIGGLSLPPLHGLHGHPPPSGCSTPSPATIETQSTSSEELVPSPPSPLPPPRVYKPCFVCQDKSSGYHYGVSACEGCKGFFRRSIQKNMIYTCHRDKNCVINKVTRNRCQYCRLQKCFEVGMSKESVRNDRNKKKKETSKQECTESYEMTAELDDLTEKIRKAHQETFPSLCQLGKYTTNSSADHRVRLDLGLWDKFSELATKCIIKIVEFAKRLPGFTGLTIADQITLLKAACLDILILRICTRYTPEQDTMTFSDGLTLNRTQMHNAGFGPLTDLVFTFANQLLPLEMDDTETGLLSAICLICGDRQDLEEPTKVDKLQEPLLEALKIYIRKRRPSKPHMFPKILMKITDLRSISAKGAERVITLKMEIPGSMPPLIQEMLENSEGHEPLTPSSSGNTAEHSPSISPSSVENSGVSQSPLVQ
human Peroxisome Proliferator-activated Receptor alpha (PPARa), PPARA (gene 5465), sequence (Q07869 whole entry, looked up, the tested form may be a part): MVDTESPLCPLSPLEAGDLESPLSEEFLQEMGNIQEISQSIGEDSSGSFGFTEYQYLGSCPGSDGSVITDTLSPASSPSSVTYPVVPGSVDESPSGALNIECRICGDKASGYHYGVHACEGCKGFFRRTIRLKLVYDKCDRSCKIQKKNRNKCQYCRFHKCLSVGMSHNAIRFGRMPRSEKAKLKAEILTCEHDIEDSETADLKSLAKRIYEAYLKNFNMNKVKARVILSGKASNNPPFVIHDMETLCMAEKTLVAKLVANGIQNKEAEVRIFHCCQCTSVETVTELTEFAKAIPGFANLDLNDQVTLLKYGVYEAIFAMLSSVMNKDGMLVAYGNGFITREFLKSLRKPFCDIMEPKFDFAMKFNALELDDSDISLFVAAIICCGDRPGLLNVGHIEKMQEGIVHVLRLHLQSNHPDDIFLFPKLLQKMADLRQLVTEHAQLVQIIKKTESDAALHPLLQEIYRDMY
Nuclear receptor subfamily 1 group I member 2 (Homo sapiens), sequence (O75469 whole entry, looked up, the tested form may be a part): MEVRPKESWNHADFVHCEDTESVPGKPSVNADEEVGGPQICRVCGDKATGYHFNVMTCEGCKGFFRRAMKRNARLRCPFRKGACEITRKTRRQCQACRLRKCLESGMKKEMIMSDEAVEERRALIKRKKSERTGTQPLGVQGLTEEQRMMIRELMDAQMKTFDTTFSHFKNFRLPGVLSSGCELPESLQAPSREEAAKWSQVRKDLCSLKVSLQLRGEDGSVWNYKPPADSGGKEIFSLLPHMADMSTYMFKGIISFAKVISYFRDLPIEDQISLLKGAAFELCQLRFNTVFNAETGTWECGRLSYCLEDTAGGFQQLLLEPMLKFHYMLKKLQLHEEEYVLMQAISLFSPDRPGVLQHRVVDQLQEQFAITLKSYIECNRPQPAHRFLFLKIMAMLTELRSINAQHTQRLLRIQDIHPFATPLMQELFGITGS
human Peroxisome Proliferator-activated Receptor delta (PPARd), PPARD (gene 5467), sequence (Q03181 whole entry, looked up, the tested form may be a part): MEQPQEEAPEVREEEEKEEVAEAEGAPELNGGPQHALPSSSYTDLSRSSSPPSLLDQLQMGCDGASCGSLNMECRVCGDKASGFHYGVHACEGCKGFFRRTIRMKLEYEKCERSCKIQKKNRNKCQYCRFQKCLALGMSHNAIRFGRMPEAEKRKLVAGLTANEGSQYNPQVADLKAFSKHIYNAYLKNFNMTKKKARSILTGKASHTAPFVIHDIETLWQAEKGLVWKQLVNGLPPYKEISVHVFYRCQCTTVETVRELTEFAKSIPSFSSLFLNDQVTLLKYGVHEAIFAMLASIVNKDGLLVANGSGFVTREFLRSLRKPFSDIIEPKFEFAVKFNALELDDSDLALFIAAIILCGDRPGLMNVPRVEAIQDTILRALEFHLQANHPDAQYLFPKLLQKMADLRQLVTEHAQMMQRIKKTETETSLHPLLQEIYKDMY
Cellular tumor antigen p53 (Homo sapiens), sequence (P04637 whole entry, looked up): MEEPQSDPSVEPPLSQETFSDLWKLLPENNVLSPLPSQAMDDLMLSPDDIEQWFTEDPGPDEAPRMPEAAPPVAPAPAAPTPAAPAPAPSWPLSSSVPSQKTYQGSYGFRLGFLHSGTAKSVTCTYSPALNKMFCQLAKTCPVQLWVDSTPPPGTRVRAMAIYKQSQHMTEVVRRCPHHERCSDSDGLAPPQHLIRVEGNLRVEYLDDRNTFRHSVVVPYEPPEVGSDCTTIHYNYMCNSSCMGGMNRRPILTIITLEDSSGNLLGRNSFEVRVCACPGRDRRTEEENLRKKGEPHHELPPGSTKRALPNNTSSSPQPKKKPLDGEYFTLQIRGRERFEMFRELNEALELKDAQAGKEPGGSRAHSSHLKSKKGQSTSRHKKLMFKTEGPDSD

O=C1c2ccccc2C(=O)c2c(O)ccc(O)c21
active: [3] 2.27 µM | [4] 4.07 µM | [7] 1.21 µM | [8] 3.02 µM | [10] 4.31 µM | [15] 8.37 µM | [16] 8.69 µM
not listed: [18] | [19]
inactive: all other assays above

O=CN1CCOCC1
not listed: [13] | [14] | [17] | [19]
inactive: all other assays above

C[Si]1(C)O[Si](C)(C)O[Si](C)(C)O1
not listed: [7] | [8] | [9] | [10] | [12]
inactive: all other assays above

ON=C1CCCCC1
inactive: [1] | [2] | [3] | [4] | [5] | [6] | [11]

CCCCCCCCC=CCCCCCCCC1=NCCN1CCO
active: [1] 6.21 µM | [3] 26 µM | [6] 21 µM
inactive: [2] | [4] | [5] | [11] | [18] | [14] | [15] | [17] | [19]

C[Si](C)(C)O[Si](C)(C)C
inactive: [1] | [2] | [3] | [4] | [5] | [6] | [11] | [18] | [14] | [19]

CCCCCCCCCCCCCC(=O)OCC(O)CO (stereo not given)
active: [4] 112 µM
not listed: [7] | [8] | [9] | [10] | [12] | [15] | [19]
inactive: all other assays above

CCC1CCCCC1
not listed: [7] | [8] | [9] | [10] | [12] | [18] | [19]
inactive: all other assays above

Cc1ncc[nH]1
inactive: [1] | [2] | [3] | [4] | [5] | [6] | [11] | [18] | [15]

[O-]n1ccccc1=S.[O-]n1ccccc1=S.[Zn+2]
active: [3] 0.999 µM
not listed: [7] | [8] | [9] | [10] | [12] | [16] | [17]
inactive: all other assays above
